The values that follow come from PubChem BioAssay.

The test system of assay [1] is Human papillomavirus type 1a protein E7 (residues 44-93). Kind of assay: HPV1a E7 fragment binders on microarrays, primary screen, biochemical, small-molecule microarray, residues 44-93, 635 nm fluorescence (AID 1108).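 Note: E7 fragment applied at 1 µg/mL in TBST for 1 h at 4 C; score combines spot fluorescence with its signal to noise ratio.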 Particulars: small-molecule microarray binding, fluorescence 635 nm; higher = more signal.
Assay [2] in a line: modulators of HCV replicon luciferase signal, primary screen, HCV replication inhibitor project, Huh7 cells, luciferase reporter (AID 1109).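 Note: huh7 hepatoma cells harbouring a luciferase neomycin HCV replicon reporter; luciferase luminescence as measure of HCV replicon replication; test concentration not given here.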 The following applies: 48 h, higher = more signal.
Assay [3] concerns the target Left-right determination factor 2 (Homo sapiens) (UniProt O00292). The assay is described as follows: LEFTY2 binders on small-molecule microarrays, primary screen, biochemical, small-molecule microarray, 635 nm fluorescence scan (AID 1110). The following applies: LEFTY2 binding, higher = more signal.
The target of assay [4] is Calmodulin-1 (Homo sapiens) (UniProt P0DP23). Kind of assay: CALM1 binders on microarrays, EGTA buffer, profiling panel, biochemical, small-molecule microarray, Cy5-labelled CALM1 (AID 1111).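 Note: labelled calmodulin applied in Tris saline Tween buffer holding calcium plus EGTA and DTT.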 Particulars: Cy5-CALM1 binding fluorescence, higher = more signal.
For assay [5] the target is unchanged. Kind of assay: calcium-bound CALM1 binders on microarrays, profiling panel, artefact control for SMM control-protein annotation, biochemical, small-molecule microarray, Cy5-labelled CALM1, plus calcium (AID 1112).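 Note: score merges spot fluorescence with signal to noise from triplicate slides.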 Particulars: Cy5-CALM1 binding fluorescence, higher = more signal.
Assay [6] is described as follows: small-molecule microarray binders of probe aWnt5a, primary screen, biochemical, biotinylated probe, 635/667 nm fluorescence (AID 1113).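 Note: score merges 667 nm fluorescence intensity with signal-to-noise per printed feature.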 The following applies: higher = more signal.
Assay [7] in a line: small-molecule microarray binders of probe aShh, primary screen, biochemical, biotinylated probe, 635/667 nm fluorescence (AID 1114).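 Note: probe is biotin-labelled aShh protein from a stem cell growth factor screen; measures binding of labelled protein to compounds printed on the slide; score merges feature fluorescence at 667 nm with signal-to-noise.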 Particulars: higher = more signal.
Assay [8] in a line: small-molecule microarray binders of probe aNog, primary screen, biochemical, biotinylated probe, 635/667 nm fluorescence (AID 1115).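 Note: probe is biotinylated aNog protein used at 0.15 µg/mL for 1 h at 4 C; z-score combines 667 nm fluorescence of each spot with its signal to noise.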 The following applies: higher = more signal.
Assay [9] addresses Torsin-1A-interacting protein 1 (Homo sapiens) (UniProt Q5JTV8). The assay is described as follows: LAP1 binders from COS7 cell lysate, primary screen, small-molecule microarray, 635/667 nm fluorescence (AID 1116). The following applies: COS7-hLAP1 lysate binding, 635 nm fluorescence, higher = more signal.
The target in assay [10] is Alpha-bungarotoxin (Bungarus multicinctus) (UniProt P60615). The assay is described as follows: alpha-bungarotoxin binders on microarray, profiling panel, artefact control for SMM control protein annotation, biochemical, small-molecule microarray, Alexa647 label, 635/667 nm fluorescence (AID 1117). Particulars: alpha-BTX-A647 binding fluorescence, higher = more signal.
Sequence of Alpha-bungarotoxin (Bungarus multicinctus) (P60615 whole entry, looked up): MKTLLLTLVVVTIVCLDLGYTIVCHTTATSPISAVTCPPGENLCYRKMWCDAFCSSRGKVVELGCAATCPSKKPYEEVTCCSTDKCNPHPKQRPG

Sequence of Torsin-1A-interacting protein 1 (Homo sapiens) (Q5JTV8 whole entry, looked up): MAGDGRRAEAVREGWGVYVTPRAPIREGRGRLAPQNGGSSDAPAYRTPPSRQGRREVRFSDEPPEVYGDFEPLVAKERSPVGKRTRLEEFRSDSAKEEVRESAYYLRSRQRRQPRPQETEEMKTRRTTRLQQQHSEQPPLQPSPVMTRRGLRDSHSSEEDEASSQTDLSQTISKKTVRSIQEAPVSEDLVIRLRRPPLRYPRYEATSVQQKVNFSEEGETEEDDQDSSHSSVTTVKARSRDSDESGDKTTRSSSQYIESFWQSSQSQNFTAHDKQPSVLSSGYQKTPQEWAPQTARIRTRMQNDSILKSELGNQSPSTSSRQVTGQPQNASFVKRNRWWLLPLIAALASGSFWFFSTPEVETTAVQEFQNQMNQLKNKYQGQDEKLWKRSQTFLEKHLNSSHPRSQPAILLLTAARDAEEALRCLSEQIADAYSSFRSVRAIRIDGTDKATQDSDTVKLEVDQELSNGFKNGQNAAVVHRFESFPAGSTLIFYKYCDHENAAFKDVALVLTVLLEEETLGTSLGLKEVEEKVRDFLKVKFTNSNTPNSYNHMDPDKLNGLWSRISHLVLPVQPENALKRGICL
Sequence of Left-right determination factor 2 (Homo sapiens) (O00292 whole entry, looked up): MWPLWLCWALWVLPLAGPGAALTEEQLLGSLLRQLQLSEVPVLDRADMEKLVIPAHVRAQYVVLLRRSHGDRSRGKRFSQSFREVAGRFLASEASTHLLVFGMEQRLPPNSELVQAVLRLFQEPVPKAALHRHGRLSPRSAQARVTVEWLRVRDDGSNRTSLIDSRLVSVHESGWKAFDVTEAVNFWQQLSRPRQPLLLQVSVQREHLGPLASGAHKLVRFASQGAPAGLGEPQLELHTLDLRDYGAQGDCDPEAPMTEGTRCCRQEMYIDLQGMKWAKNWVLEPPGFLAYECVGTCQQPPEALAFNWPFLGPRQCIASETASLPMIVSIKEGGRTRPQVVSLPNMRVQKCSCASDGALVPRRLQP

Consider `CCOC(=O)C[C@H]1[C@H](OC(=O)c2ccc(C(=O)c3ccccc3)cc2)[C@@H](NC(=O)c2ccc3ccccc3c2)c2cc(OCCCO)ccc2N1C(=O)c1ccc2ccccc2n1`, for which the composite z-score in assay [1] was 1.05; in assay [3] it was 0.23; in [4], 0.794; in [5], -0.191; in assay [6], -0.168; in assay [7] it was -0.191. The composite z-score in [8] was -0.188; in assay [9], 0.982; in [10], 0.898. The compound further registered a z-score in assay [2] of -0.415.

Consider `COc1ccc(CCNC(=O)[C@@]2(Sc3ccc(C)cc3)CC(=O)N(Cc3cc(C(F)(F)F)cc(C(F)(F)F)c3)[C@@H]2c2ccc(CO)cc2)cc1`, for which the composite z-score in assay [1] is -1.13; in assay [3] it was -2.47; in [4], -0.615; in assay [5] it was -0.0998; in assay [6], -0.124; in [7], -0.117. Also, the composite z-score in assay [8] was -0.54; in assay [9] it was -0.282; in assay [10], 1.24. In assay [2], this compound registered a z-score of -0.146.

Consider `COCCCNC(=O)[C@@H]1c2ccccc2C(=O)N(C2CCCCC2)[C@H]1c1ccc(CO)cc1`, for which the composite z-score was -0.093 in assay [1]; -1.22 in assay [3]; -0.28 in assay [4]; 0.716 in assay [5]; -0.124 in assay [6]; -0.0769 in assay [7]. Besides, the results for the composite z-score in assay [8], in assay [9] and in [10] were -0.0633, 1.25 and -1.08, respectively. This compound showed a z-score in assay [2] of -1.27.

`COCCOC(=O)N1C(=O)[C@@]2(c3ccccc31)[C@H](C(=O)N1CCCCCCC1)[C@H]1C(=O)O[C@H](c3ccccc3)[C@H](c3ccccc3)N1[C@@H]2c1ccc(O)cc1`: the composite z-score in [1] stood at 1.4; in [3] it was 1.17; in assay [4], 2.73; in assay [5], 1.56; in assay [6], 1.39; in assay [7], 1.04. Further, the figures for the composite z-score in [8], in assay [9] and in assay [10] were 2.12, 5.09 and 3.37, respectively. This compound had a z-score in [2] of -1.06.

As for `NC(=O)NCC#Cc1ccc2c(c1)[C@]1(C(=O)N2)[C@H](C(=O)Nc2nc3ccccc3s2)[C@H]2C(=O)O[C@H](c3ccccc3)[C@H](c3ccccc3)N2[C@@H]1c1ccc(OCCO)cc1`, the composite z-score was 0.537 in assay [1]; -0.828 in assay [3]; 0.84 in assay [4]; 0.417 in assay [5]; 0.0108 in assay [6]; -0.151 in assay [7]. Further, the results for the composite z-score in [8], in [9] and in assay [10] were -0.464, 0.281 and 0.9, respectively. Besides, the z-score in [2] was -0.942.

`C=CCC(OC(C)=O)[C@@H]1[C@@H](N(Cc2cc3ccccc3o2)C(=O)c2cccc3ccccc23)c2cc(OCCCO)ccc2N1C(=O)c1ccc2ccccc2c1` (stereo not given in full): the composite z-score in assay [1] is -0.0617; in [3], -0.338; in [4], -0.0758; in assay [5], 0.63; in assay [6], 0.0047; in [7], -0.138. Further, the composite z-score is -0.12 in assay [8], 0.414 in assay [9] and 0.0671 in [10]. The same compound had a z-score in [2] of -0.0143.

Turning to `C=C(/C(=C/C[C@H](OC(=O)c1ccncc1)c1ccccc1OCCO)c1cc(C(=O)OC)ccc1OC)C(C)C`, the composite z-score was 1.03 in assay [1]; 0.255 in assay [3]; -0.23 in [4]; -0.587 in [5]; 0.132 in [6]; 0.0639 in assay [7]. Besides, the composite z-score in assay [8] was -0.194; in assay [9] it was 0.0538; in assay [10], 1.42. In assay [2], this compound registered a z-score of -2.96.

For `C=CCOC(=O)[C@H]1[C@@H]2C(=O)O[C@@H](c3ccccc3)[C@@H](c3ccccc3)N2[C@@H](c2ccc(OCCOC(=O)[C@H]3C[C@H]4C(=O)NCC(=O)N4[C@H]3c3ccc(O)cc3)cc2)[C@]12C(=O)Nc1ccc(I)cc12`, the composite z-score in assay [1] was 0.429; in assay [3], 0.788; in [4], 0.275; in [5], 0.295; in assay [6], -0.1; in assay [7], -0.367. The composite z-score in assay [8] is -0.158; in [9], 0.365; in [10] it was -0.303. In assay [2], this compound displayed a z-score of -1.58.

In the case of `CN(C)CCCC[C@@H]1NC(=O)[C@@H]2C[C@H](C(=O)NCc3ccc(F)cc3)[C@H](c3ccc(O)cc3)N2C1=O`, the composite z-score in [1] is 0.16; in [3] it was -0.275; in [4], -0.638; in [5], 0.235; in [6], -0.204; in [7], -0.138. Further, the composite z-score in [8] is -0.0503; in assay [9], 0.385; in [10] it was -0.407. The z-score in assay [2] was -0.0619.

With `NC(=O)N1C(=O)C2C(C1=O)C1C=C(CCCO)C2C(c2ccc(CN3CCCC3)cc2)N1Cc1cccc(OC(F)(F)F)c1` (stereo not given), the composite z-score was 0.433 in [1]; 0.565 in assay [3]; 0.011 in assay [4]; -0.202 in [5]; -0.104 in [6]; 0.296 in [7]. The results for the composite z-score in assay [8], in [9] and in assay [10] were 0.429, -0.226 and 0.546, respectively. Besides, in assay [2], the z-score is -3.48.

Regarding `COCCn1c(C(=O)N2CCCC2)cc2c1C[C@H]1CN(C(=O)c3ccccc3)[C@@](Cc3ccccc3)(C(=O)OC)[C@@H]21`, the composite z-score in assay [1] was 1.51; in [3], 0.222; in assay [4], 1.89; in assay [5], 0.808; in assay [6], 0.869; in [7], 1.3. The composite z-score in assay [8] was found to be 2.73; in [9], 1.12; in assay [10] it was 0.253. For the same compound, the z-score in assay [2] was -0.976.

With `O=C1C2C=CC(C(O)C(c3ccccc3)c3ccccc3)N(Nc3ccccc3)C2C(=O)N1c1ccccc1` (stereo not given), the composite z-score was 1.44 in assay [1]; 0.438 in assay [3]; 0.809 in assay [4]; 0.173 in assay [5]; -0.0051 in [6]; 0.0068 in [7]. Besides, the composite z-score in assay [8] amounted to 0.162; in assay [9], 0.429; in assay [10] it was 1.1. In assay [2], this compound yielded a z-score of -0.267.

Regarding `C=CCC(OC(C)=O)[C@@H]1[C@@H](N(Cc2cc3ccccc3o2)C(=O)c2ccc(-c3ccccc3)cc2)c2cc(OCCCO)ccc2N1C(=O)c1ccc2ccccc2n1` (stereo not given in full), the composite z-score in [1] is 0.061; in [3], 0.163; in assay [4], -0.12; in assay [5], 0.898; in assay [6] it was 0.107; in [7] it was -0.124. For the same compound, the results for the composite z-score in assay [8], in assay [9] and in assay [10] were -0.961, 0.554 and 0.113, respectively. In assay [2], this compound showed a z-score of 0.104.

`C=CCC(OC(C)=O)[C@@H]1[C@@H](N(Cc2ccc(-c3cccc(C(F)(F)F)c3)o2)C(=O)Cc2ccc(F)cc2)c2cc(OCCCO)ccc2N1C(=O)c1ccc2ccccc2n1` (stereo not given in full): the composite z-score in assay [1] is -0.848; in assay [3], -0.0009; in assay [4], -0.297; in [5], 0.195; in assay [6] it was -0.0462; in assay [7], -0.185. In addition, the composite z-score in [8] was -0.172; in assay [9] it was 0.0265; in assay [10] it was -0.124. In [2], the z-score was -0.937.

In the case of `CC(C)C[C@@H]1NC(=O)[C@H]2C[C@@H](C(=O)NCCCCCNC(=O)CS)[C@@H](c3ccc(O)cc3)N2C1=O`, the composite z-score in [1] was 1.46; in [3], 0.679; in assay [4], 1.03; in assay [5] it was -0.568; in [6], 0.23; in [7], 0.203. Also, the composite z-score in [8] was -0.324; in assay [9] it was 0.602; in assay [10], 1.54. The same compound gave a z-score in assay [2] of -0.28.

On to `CCOC(=O)C1=CC[C@@H](c2ccc(F)cc2)N(S(=O)(=O)c2ccc(C)cc2)[C@H]1c1ccc([N+](=O)[O-])cc1`, for which the composite z-score in assay [1] was 1.34; in assay [3], -0.248; in assay [4] it was 1.56; in [5], -0.171; in [6], 0.0323; in [7], -0.138. The composite z-score in assay [8] was -0.158; in assay [9] it was 0.341; in assay [10] it was 0.937. In [2], this compound displayed a z-score of -1.05.

`COCCOC(=O)N1C(=O)[C@@]2(c3cc(C#CCCO)ccc31)[C@H](c1ccccc1OCCO)N1[C@H](c3ccccc3)[C@H](c3ccccc3)OC(=O)[C@H]1[C@@H]2C(=O)N1CCc2cc(OC)c(OC)cc2C1`: the composite z-score in assay [1] is 1.42; in assay [3], 0.507; in [4] it was 1.07; in assay [5], 0.0615; in assay [6], -0.0882; in [7], -0.0119. Further, the composite z-score in [8] is -0.0331; in assay [9] it was 1.52; in assay [10], 1.49. Also, in [2], the z-score is -1.36.
